In the supplement of paper PMC10849652:
Targets with a hit are over-represented here; the source holds about 7,900 in all. About 0.6% of all pairs of compound and target were hits.

Tests used:
Test in all cases: log2 fold change, soluble protein after heating vs DMSO (PISA); higher = thermal stabilisation; K562 cells, 10 uM, 30 min; active = over 0.2 and 3.5 SD of the protein, either way, in both replicates (recomputed)
[1] = compound: Cc1ccc(NC(=O)c2ccc(CN3CC[C@H](N(C)C)C3)c(C(F)(F)F)c2)cc1Nc1nccc(-c2cncnc2)n1 [bafetinib]
Method in brief: (§1)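 Values are thermal stability changes relative to control samples and are taken from duplicates. They are stated as log2 fold changes. Before quantification by TMTpro 16plex LC-MS/MS with equalised channel sums, K562 cells at 2×10^6 cells/mL were treated with 10 μM compound for 30 min, heated in aliquots for 3 min across 48°C-58°C, pooled, extracted in PBS with 0.5% NP-40 at 4°C, and centrifuged at 21,000xg for 90 min to give the soluble supernatant.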

[2] = compound: Cc1cccc(CC(=O)N2CCc3c2ccc(-c2cn(C)c4ncnc(N)c24)c3F)n1
Method in brief: as §1

[3] = compound: Cc1cn(-c2cc(NC(=O)c3ccc(C)c(Nc4nccc(-c5cccnc5)n4)c3)cc(C(F)(F)F)c2)cn1 [nilotinib]
Method in brief: as §1

[4] = compound: Cc1nc(Nc2n[nH]c3c2CN(C(=O)N[C@H](CN(C)C)c2ccccc2)C3(C)C)c2sccc2n1
Method in brief: as §1

[5] = compound: Cc1nc(Nc2ncc(C(=O)Nc3c(C)cccc3Cl)s2)cc(N2CCN(CCO)CC2)n1 [dasatinib]
Method in brief: as §1

[6] = compound: Cc1ncc(-c2ccnc(Nc3ccc(S(C)(=O)=O)cc3)n2)n1C(C)C
Method in brief: as §1

[7] = compound: Cn1cc(-c2ccc3c(c2)CCN3C(=O)Cc2cccc(C(F)(F)F)c2)c2c(N)ncnc21
Method in brief: as §1

[8] = compound: Cn1cc(-c2ccc3nnc(C(F)(F)c4ccc5ncccc5c4)n3n2)cn1
Method in brief: as §1

[9] = compound: Cn1cncc1[C@@](N)(c1ccc(Cl)cc1)c1ccc2c(c1)c(-c1cccc(Cl)c1)cc(=O)n2C [tipifarnib]
Method in brief: as §1

[10] = compound: FC(F)(F)c1ccc(/C=C/c2nc(COc3ccc(CCCCn4ccnn4)cc3)co2)cc1 [mubritinib]
Method in brief: as §1

[11] = compound: NC(=O)Nc1cc(-c2cccc(F)c2)sc1C(=O)N[C@H]1CCCNC1
Method in brief: as §1

[12] = compound: NC(=O)c1cnc(N[C@@H]2CCCC[C@@H]2N)nc1Nc1cccc(-n2nccn2)c1
Method in brief: as §1

[13] = compound: NC1(c2ccc(-c3nc4ccn5c(=O)[nH]nc5c4cc3-c3ccccc3)cc2)CCC1
Method in brief: as §1

[14] = compound: NCC(=O)Nc1ccc(-n2nc(C(F)(F)F)cc2-c2ccc3c(ccc4ccccc43)c2)cc1
Method in brief: as §1

[15] = compound: Nc1ccccc1NC(=O)c1ccc(CNC(=O)OCc2cccnc2)cc1 [entinostat]
Method in brief: as §1

[16] = compound: O=C(CCCCCCC(=O)Nc1ccccc1)NO [vorinostat]
Method in brief: as §1

[17] = compound: O=C(CCCCCCNC(=O)c1cnc(N(c2ccccc2)c2ccccc2Cl)nc1)NO [citarinostat]
Method in brief: as §1

[18] = compound: O=C(O)c1ccc2c(c1)nc(Nc1cccc(Cl)c1)c1ccncc12 [silmitasertib]
Method in brief: as §1

[19] = compound: O=C1NC(=O)C(c2cnc3ccccn23)=C1c1cn2c3c(cc(F)cc13)CN(C(=O)N1CCCCC1)CC2
Method in brief: as §1

[20] = compound: c1cc(OCCN2CCCCC2)cc(-c2n[nH]c3ccc(-c4nnc[nH]4)cc23)c1
Method in brief: as §1

Measured: log2 fold change

FBL (UniProt P22087)
inactive: [1] 0.29 | [2] -0.039 | [3] 0.094 | [4] -0.017 | [5] 0.454 | [6] -0.01 | [7] -0.337 | [8] -0.097 | [9] 0.301 | [10] -0.241 | [11] 0.095 | [12] 0.165 | [13] 0.455 | [14] 0.067 | [15] -0.109 | [16] 0.005 | [17] -0.109 | [18] 0.232 | [19] 0.13 | [20] -0.237

GHDC (UniProt Q8N2G8)
inactive: [1] -0.165 | [2] 0.018 | [3] 0.036 | [4] -0.001 | [5] 0.027 | [6] -0.011 | [7] 0.045 | [8] 0.012 | [9] 0.146 | [10] 0.01 | [11] -0.021 | [12] 0.013 | [13] 0.005 | [14] -0.018 | [15] 0.004 | [16] -0.023 | [17] 0.045 | [18] 0.001 | [19] -0.045 | [20] -0.03

FMC1 (UniProt Q96HJ9)
Chain of UniProt Q96HJ9 (Q96HJ9 whole entry, looked up): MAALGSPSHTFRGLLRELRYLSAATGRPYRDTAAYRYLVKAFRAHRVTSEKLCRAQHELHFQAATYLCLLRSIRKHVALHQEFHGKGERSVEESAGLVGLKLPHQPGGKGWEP
inactive: [1] -0.128 | [2] -0.026 | [3] 0.009 | [4] 0.045 | [5] 0.006 | [6] -0.012 | [7] -0.006 | [8] 0.009 | [9] 0.035 | [10] 0.016 | [11] 0.01 | [12] -0.044 | [13] -0.011 | [14] 0.013 | [15] -0.042 | [16] -0.054 | [17] 0.044 | [18] 0.006 | [19] -0.012 | [20] -0.053

HK2 (UniProt P52789)
active: [3] -0.967
inactive: [1] -0.215 | [2] 0.029 | [4] -0.194 | [5] -0.106 | [6] -0.03 | [7] 0.022 | [8] 0.01 | [9] -0.01 | [10] 0.046 | [11] 0.003 | [12] -0.012 | [13] -0.059 | [14] 0.016 | [15] 0.022 | [16] 0.048 | [17] 0.046 | [18] -0.021 | [19] -0.065 | [20] -0.059

GGT7 (UniProt Q9UJ14)
inactive: [1] -0.081 | [2] -0.038 | [3] 0.026 | [4] 0.015 | [5] -0.02 | [6] -0.03 | [7] 0.063 | [8] 0.018 | [9] 0.001 | [10] 0.021 | [11] -0.034 | [12] 0.04 | [13] -0.076 | [15] -0.081 | [16] 0.062 | [17] 0.058 | [18] -0.009 | [19] -0.061 | [20] 0.002
active: [14] 0.288

IFT80 isoform 3 (UniProt Q9P2H3)
Chain of UniProt Q9P2H3 (Q9P2H3 whole entry, looked up): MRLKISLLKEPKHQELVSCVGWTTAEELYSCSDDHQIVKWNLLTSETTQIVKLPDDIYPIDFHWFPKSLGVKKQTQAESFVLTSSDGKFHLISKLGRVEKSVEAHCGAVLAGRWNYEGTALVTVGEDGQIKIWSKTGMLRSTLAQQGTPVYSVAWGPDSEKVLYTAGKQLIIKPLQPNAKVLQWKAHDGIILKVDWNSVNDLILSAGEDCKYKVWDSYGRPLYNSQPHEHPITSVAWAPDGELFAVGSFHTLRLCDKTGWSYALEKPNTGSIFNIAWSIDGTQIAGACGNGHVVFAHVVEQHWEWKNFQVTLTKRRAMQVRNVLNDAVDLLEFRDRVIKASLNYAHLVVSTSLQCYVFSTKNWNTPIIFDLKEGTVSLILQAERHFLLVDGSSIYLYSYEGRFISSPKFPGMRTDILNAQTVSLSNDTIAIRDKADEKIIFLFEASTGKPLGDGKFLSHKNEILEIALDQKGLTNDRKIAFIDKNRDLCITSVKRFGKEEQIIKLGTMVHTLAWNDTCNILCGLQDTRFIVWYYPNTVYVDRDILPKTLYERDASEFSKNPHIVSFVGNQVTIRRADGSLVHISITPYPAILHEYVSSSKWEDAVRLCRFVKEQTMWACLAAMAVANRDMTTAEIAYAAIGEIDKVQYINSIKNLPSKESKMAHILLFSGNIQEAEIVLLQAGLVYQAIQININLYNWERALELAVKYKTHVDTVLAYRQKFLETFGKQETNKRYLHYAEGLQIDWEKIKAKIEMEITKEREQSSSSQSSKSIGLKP
inactive: [1] -0.127 | [2] 0.077 | [3] -0.059 | [4] -0.02 | [5] -0.148 | [6] 0.114 | [7] 0.036 | [8] 0.039 | [9] -0.07 | [10] 0.17 | [11] 0.027 | [12] 0.031 | [13] -0.081 | [14] 0.003 | [15] -0.005 | [16] 0.04 | [17] 0.011 | [18] -0.085 | [19] -0.086 | [20] -0.093

IGF2BP2 (UniProt Q9Y6M1)
Chain of UniProt Q9Y6M1 (Q9Y6M1 whole entry, looked up): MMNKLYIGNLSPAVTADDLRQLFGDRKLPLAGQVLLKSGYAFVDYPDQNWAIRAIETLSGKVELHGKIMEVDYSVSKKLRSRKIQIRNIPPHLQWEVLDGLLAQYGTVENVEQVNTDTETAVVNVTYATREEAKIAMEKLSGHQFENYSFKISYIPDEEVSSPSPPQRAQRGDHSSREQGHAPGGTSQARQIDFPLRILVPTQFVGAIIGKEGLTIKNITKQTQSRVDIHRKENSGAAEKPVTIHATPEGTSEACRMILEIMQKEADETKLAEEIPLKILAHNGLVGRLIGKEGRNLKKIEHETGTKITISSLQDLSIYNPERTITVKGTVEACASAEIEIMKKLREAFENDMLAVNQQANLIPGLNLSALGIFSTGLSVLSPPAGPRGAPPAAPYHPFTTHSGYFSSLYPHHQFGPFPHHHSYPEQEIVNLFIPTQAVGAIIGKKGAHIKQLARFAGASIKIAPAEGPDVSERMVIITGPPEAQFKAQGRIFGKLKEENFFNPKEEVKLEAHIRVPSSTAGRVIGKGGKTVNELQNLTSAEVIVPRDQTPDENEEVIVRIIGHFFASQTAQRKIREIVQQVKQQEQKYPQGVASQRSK
inactive: [1] 0.121 | [2] 0.004 | [3] -0.058 | [4] -0.018 | [5] 0.038 | [6] -0.039 | [7] -0.228 | [8] -0.191 | [9] 0.069 | [10] -0.071 | [11] 0.014 | [12] -0.051 | [13] 0.237 | [14] 0.045 | [15] 0.015 | [16] 0.128 | [17] -0.178 | [18] 0.16 | [19] 0.155 | [20] -0.208

HMGCR isoform 3 (UniProt P04035)
Chain of UniProt P04035 (P04035 whole entry, looked up): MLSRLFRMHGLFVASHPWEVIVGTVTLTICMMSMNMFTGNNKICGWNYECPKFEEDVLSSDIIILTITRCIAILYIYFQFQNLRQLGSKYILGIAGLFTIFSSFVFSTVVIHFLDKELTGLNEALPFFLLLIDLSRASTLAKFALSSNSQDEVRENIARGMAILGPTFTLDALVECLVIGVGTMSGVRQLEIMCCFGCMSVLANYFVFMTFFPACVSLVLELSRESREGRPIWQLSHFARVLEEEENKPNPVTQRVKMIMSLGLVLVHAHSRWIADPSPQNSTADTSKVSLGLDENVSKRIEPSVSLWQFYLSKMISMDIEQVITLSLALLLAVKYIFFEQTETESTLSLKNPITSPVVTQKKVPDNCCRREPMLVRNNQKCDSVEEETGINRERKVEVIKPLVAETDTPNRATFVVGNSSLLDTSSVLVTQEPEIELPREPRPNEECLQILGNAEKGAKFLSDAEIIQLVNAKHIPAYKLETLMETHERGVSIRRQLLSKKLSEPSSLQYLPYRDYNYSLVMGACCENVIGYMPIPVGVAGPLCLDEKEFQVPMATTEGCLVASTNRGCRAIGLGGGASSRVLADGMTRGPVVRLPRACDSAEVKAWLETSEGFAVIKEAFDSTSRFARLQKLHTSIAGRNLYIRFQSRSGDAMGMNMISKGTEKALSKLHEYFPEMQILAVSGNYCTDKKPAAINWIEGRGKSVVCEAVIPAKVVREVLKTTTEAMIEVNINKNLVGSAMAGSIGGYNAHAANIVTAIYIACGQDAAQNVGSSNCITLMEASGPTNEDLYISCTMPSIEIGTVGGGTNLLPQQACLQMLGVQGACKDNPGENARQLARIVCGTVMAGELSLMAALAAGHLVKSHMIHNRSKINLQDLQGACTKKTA
inactive: [1] 0.008 | [2] 0.016 | [3] -0.241 | [4] 0.015 | [5] -0.027 | [6] -0.087 | [7] -0.023 | [8] -0.062 | [9] -0.021 | [10] 0.1 | [11] 0.184 | [12] -0.115 | [13] 0.048 | [14] -0.022 | [15] 0.082 | [16] -0.019 | [17] -0.175 | [18] -0.08 | [19] 0.15 | [20] 0.081

HP1BP3 (UniProt Q5SSJ5)
Chain of UniProt Q5SSJ5 (Q5SSJ5 whole entry, looked up): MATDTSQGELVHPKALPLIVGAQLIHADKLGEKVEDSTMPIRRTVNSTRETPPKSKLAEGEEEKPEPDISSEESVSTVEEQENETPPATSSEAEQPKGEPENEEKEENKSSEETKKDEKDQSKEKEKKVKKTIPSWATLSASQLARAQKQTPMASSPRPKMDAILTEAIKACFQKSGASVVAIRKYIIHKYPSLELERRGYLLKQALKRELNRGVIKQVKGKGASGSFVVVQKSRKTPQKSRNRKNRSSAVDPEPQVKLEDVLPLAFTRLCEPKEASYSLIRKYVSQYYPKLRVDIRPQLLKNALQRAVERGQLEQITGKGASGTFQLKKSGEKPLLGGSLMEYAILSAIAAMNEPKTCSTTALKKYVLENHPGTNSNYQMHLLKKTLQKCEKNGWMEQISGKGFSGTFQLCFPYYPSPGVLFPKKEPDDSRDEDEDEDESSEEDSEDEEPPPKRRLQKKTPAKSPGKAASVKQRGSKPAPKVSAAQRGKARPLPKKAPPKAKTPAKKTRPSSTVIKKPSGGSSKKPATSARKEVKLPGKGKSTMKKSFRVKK
inactive: [1] 0.017 | [2] -0.082 | [3] 0.055 | [4] -0.008 | [5] 0.009 | [6] 0.125 | [7] -0.045 | [8] -0.087 | [9] 0.028 | [10] 0.026 | [11] 0.026 | [12] -0.057 | [13] 0.043 | [14] -0.034 | [15] 0.025 | [16] 0.132 | [17] 0.113 | [18] -0.048 | [19] 0.067 | [20] -0.023

FBXO3 (UniProt Q9UK99)
Chain of UniProt Q9UK99 (Q9UK99 whole entry, looked up): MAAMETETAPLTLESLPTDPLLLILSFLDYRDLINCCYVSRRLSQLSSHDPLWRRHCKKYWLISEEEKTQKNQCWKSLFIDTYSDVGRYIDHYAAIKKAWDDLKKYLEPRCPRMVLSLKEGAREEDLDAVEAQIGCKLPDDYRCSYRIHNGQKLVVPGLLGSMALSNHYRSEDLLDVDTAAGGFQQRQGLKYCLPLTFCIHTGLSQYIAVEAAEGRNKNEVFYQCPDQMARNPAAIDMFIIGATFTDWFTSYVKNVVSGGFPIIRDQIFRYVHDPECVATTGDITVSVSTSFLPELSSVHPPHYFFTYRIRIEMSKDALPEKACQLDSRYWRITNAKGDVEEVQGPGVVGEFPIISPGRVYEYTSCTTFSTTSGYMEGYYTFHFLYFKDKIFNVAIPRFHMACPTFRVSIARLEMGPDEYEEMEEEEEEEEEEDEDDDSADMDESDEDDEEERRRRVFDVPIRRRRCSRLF
inactive: [1] -0.052 | [2] 0.06 | [3] -0.031 | [4] -0.024 | [5] -0.054 | [6] -0.006 | [7] 0.041 | [8] -0.035 | [9] -0.007 | [10] 0.055 | [11] -0.034 | [12] -0.013 | [13] -0.202 | [14] -0.013 | [15] -0.039 | [16] 0.011 | [17] 0.016 | [18] -0.003 | [19] 0.001 | [20] -0.12

GLYR1 (UniProt Q49A26)
Chain of UniProt Q49A26 (Q49A26 whole entry, looked up): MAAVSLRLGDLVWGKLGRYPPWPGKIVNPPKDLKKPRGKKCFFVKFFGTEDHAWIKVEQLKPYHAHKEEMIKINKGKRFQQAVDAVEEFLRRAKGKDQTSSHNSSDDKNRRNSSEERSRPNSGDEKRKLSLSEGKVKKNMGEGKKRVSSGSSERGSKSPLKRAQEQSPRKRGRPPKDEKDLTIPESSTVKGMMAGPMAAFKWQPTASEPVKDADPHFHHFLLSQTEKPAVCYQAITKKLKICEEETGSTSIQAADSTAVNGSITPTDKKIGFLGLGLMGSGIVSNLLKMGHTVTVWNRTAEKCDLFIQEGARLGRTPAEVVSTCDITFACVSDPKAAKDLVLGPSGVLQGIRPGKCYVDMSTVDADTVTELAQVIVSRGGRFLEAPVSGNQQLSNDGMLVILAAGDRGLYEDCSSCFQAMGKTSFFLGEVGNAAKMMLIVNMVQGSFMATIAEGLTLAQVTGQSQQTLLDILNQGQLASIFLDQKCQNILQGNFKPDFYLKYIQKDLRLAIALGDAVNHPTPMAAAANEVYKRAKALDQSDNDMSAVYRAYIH
inactive: [1] 0.109 | [2] -0.015 | [3] 0.082 | [4] 0.068 | [5] 0.067 | [6] -0.004 | [7] -0.004 | [8] -0.01 | [9] 0.054 | [10] 0.024 | [11] -0.023 | [12] 0.034 | [13] -0.032 | [14] 0.112 | [15] -0.049 | [16] 0.027 | [17] 0.011 | [18] -0.015 | [19] -0.009 | [20] -0.135

HIP1 (UniProt O00291)
inactive: [1] -0.079 | [2] -0.069 | [3] -0.038 | [4] 0.063 | [5] 0.004 | [6] -0.079 | [7] -0.009 | [8] -0.002 | [9] -0.099 | [10] 0.077 | [11] -0.038 | [12] 0.035 | [13] 0.032 | [14] 0.038 | [15] -0.061 | [16] -0.013 | [17] 0.072 | [18] -0.123 | [19] -0.146 | [20] 0.06

HRAS (UniProt P01112)
Chain of UniProt P01112 (P01112 whole entry, looked up): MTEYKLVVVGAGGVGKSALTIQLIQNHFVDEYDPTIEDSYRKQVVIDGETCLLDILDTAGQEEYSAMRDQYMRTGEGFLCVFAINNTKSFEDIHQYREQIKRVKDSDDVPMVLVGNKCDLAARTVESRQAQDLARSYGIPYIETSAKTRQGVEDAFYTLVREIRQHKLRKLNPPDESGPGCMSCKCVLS
inactive: [1] -0.033 | [2] 0.063 | [3] 0.109 | [4] 0.024 | [5] 0 | [6] 0.003 | [7] 0.041 | [8] -0.007 | [9] 0.006 | [10] 0.033 | [11] 0.103 | [12] 0.233 | [13] 0.071 | [15] -0.012 | [16] -0.009 | [17] -0.067 | [18] 0.003 | [19] 0 | [20] 0.007
active: [14] 0.366

FBXO6 (UniProt Q9NRD1)
Chain of UniProt Q9NRD1 (Q9NRD1 whole entry, looked up): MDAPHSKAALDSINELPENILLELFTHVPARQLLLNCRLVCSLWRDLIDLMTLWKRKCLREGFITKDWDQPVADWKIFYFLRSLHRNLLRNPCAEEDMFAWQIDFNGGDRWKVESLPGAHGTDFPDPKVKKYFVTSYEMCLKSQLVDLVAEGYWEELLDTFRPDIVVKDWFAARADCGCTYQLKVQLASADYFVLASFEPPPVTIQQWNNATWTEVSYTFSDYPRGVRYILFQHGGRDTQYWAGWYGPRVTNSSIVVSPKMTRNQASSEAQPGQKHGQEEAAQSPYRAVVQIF
inactive: [2] 0.015 | [3] -0.118 | [4] -0.004 | [5] -0.202 | [6] 0.044 | [7] 0.047 | [8] -0.021 | [9] -0.021 | [10] -0.038 | [11] -0.009 | [12] 0.034 | [14] 0.028 | [15] 0.013 | [16] 0.074 | [17] 0.075 | [18] 0.012 | [19] -0.017 | [20] 0.026
active: [1] 0.442 | [13] 0.366

HEXA (UniProt P06865)
Chain of UniProt P06865 (P06865 whole entry, looked up): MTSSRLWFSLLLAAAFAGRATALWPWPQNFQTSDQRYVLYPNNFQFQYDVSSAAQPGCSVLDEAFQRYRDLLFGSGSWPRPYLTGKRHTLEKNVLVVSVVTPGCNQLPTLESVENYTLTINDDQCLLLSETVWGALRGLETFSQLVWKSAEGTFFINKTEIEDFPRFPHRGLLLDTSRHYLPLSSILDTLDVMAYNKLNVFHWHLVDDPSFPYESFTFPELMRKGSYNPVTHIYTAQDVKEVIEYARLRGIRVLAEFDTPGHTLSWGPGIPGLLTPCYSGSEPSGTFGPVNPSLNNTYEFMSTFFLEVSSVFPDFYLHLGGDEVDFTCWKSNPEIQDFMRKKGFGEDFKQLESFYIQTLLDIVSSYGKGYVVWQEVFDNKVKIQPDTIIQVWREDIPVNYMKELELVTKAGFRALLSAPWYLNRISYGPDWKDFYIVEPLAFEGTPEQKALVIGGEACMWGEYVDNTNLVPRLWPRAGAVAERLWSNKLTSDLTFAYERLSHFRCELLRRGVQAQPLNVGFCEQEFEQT
inactive: [2] -0.023 | [3] -0.001 | [4] 0.017 | [5] 0.016 | [6] -0.036 | [7] -0.003 | [8] 0.006 | [9] 0.044 | [10] 0.023 | [11] -0.025 | [12] -0.06 | [13] -0.156 | [14] 0.006 | [15] -0.028 | [16] -0.02 | [17] 0.056 | [18] -0.013 | [19] -0.037 | [20] -0.022
active: [1] -0.491

HDAC6 (UniProt Q9UBN7)
inactive: [1] -0.18 | [2] -0.086 | [3] 0.126 | [4] -0.026 | [5] -0.107 | [6] -0.084 | [7] 0.055 | [8] -0.005 | [9] -0.009 | [10] 0.086 | [11] 0.002 | [12] -0.04 | [13] 0.054 | [14] 0.001 | [15] -0.053 | [18] 0.009 | [19] 0.004 | [20] 0.064
active: [16] 0.86 | [17] 0.747
